From PubChem BioAssay (EPA / NIEHS)
Records with an inconclusive call do not appear. Active and inactive are the calls of the source. The calls were made as follows: active = hit-call score of the fitted dose curve at least 0.9, where 1 is the maximum; inconclusive = response in the unintended direction; inactive = score below 0.9.

Key:
Caspase-3 (Homo sapiens) = Caspase-3 (Homo sapiens) (UniProt P42574); test: NVS_ENZ_hCASP3: NovaScreen (NVS) Enzymatic Assay for human Caspase 3 (CASP3) (AID 2283139)
Caspase-3 (Homo sapiens), sequence (P42574 whole entry, looked up): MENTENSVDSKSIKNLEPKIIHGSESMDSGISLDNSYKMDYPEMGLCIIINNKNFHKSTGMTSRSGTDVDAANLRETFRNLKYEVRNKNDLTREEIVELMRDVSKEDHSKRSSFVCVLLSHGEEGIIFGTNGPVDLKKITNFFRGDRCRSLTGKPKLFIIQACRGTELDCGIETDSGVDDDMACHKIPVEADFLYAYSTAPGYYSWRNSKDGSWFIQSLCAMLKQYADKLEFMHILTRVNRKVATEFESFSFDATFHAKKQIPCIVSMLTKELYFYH
How it was run: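 Single-concentration screening at 25 uM in duplicate, with concentration-response follow-up to a 50 uM maximum for chemicals passing the threshold. Caspase-3 (human, E. coli-expressed) activity was read as substrate fluorescence after 1 h, with loss of signal relative to DMSO.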

[1] = biological target: human Caspase 4 (CASP4), CASP4 (gene 837) (UniProt P49662); test: NVS_ENZ_hCASP4: NovaScreen (NVS) Enzymatic Assay for human Caspase 4 (CASP4) (AID 2283143)
human Caspase 4 (CASP4), CASP4 (gene 837), sequence (P49662 whole entry, looked up): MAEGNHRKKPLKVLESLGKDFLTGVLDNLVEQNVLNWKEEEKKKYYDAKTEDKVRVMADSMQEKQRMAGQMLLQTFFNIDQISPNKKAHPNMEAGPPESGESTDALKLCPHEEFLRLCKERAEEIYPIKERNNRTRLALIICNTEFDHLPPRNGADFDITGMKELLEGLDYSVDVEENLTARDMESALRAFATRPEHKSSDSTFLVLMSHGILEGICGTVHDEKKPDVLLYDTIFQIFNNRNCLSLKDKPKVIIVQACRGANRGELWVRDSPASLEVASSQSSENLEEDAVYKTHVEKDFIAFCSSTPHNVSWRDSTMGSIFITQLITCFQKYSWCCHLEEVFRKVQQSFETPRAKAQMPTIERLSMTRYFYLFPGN
How it was run: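 Compounds were first tested in duplicate at 25 uM, and hits were titrated singly to a 50 uM maximum. Recombinant protease from E. coli was read by fluorescence 2 h post-dose, and activity loss was fitted against the DMSO baseline.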

[2] = biological target: human Caspase 8 (CASP8), CASP8 (gene 841) (UniProt Q14790); test: NVS_ENZ_hCASP8: NovaScreen (NVS) Enzymatic Assay for human Caspase 8 (CASP8) (AID 2283146)
human Caspase 8 (CASP8), CASP8 (gene 841), sequence (Q14790 whole entry, looked up): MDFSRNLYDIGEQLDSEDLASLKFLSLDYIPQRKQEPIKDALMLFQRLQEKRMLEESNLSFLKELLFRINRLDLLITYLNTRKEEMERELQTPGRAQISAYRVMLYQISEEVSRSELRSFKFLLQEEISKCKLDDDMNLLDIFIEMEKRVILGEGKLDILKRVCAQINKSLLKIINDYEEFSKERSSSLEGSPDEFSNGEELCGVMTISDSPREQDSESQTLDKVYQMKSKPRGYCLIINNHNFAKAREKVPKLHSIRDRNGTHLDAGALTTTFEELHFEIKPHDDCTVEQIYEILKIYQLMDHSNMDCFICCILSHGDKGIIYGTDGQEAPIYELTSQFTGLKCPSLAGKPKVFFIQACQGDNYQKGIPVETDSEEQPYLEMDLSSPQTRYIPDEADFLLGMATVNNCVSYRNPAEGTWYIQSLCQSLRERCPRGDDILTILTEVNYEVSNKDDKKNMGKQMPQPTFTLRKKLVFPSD
How it was run: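 The primary screen tested compounds in duplicate at a single 25 uM concentration, with actives followed up in concentration series. Activity of recombinant (E. coli) protease was measured by fluorescence 1 h post-dose, as signal loss against DMSO.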

[3] = biological target: human Casein Kinase 1-delta (CK1D), CSNK1D (gene 1453) (UniProt P48730); test: NVS_ENZ_hCK1D: NovaScreen (NVS) Enzymatic Assay for human Casein Kinase 1-delta (CK1D) (AID 2283148)
human Casein Kinase 1-delta (CK1D), CSNK1D (gene 1453), sequence (P48730 whole entry, looked up): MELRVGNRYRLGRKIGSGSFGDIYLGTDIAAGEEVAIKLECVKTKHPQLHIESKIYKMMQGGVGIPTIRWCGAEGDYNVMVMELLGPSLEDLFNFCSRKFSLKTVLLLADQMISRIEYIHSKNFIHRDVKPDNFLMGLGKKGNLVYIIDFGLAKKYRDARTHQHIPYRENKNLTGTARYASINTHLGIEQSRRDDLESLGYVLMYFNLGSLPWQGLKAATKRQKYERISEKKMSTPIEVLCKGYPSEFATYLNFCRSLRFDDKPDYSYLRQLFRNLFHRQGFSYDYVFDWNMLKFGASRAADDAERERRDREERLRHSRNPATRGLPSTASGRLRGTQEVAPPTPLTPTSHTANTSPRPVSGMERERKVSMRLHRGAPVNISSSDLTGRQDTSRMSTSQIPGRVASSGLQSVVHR
How it was run: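 Recombinant human CK1-delta, cell-free; fluorescent substrate with electrophoretic mobility-shift separation of product, read 1 h after dosing. Single 25 uM duplicate screen, then concentration-response up to 50 uM; loss of signal vs DMSO.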

[4] = biological target: human Colony Stimulating Factor 1 Receptor (CSF1R), CSF1R (gene 1436) (UniProt P07333); test: NVS_ENZ_hCSF1R: NovaScreen (NVS) Enzymatic Assay for human Colony Stimulating Factor 1 Receptor (CSF1R) (AID 2283150)
human Colony Stimulating Factor 1 Receptor (CSF1R), CSF1R (gene 1436), sequence (P07333 whole entry, looked up): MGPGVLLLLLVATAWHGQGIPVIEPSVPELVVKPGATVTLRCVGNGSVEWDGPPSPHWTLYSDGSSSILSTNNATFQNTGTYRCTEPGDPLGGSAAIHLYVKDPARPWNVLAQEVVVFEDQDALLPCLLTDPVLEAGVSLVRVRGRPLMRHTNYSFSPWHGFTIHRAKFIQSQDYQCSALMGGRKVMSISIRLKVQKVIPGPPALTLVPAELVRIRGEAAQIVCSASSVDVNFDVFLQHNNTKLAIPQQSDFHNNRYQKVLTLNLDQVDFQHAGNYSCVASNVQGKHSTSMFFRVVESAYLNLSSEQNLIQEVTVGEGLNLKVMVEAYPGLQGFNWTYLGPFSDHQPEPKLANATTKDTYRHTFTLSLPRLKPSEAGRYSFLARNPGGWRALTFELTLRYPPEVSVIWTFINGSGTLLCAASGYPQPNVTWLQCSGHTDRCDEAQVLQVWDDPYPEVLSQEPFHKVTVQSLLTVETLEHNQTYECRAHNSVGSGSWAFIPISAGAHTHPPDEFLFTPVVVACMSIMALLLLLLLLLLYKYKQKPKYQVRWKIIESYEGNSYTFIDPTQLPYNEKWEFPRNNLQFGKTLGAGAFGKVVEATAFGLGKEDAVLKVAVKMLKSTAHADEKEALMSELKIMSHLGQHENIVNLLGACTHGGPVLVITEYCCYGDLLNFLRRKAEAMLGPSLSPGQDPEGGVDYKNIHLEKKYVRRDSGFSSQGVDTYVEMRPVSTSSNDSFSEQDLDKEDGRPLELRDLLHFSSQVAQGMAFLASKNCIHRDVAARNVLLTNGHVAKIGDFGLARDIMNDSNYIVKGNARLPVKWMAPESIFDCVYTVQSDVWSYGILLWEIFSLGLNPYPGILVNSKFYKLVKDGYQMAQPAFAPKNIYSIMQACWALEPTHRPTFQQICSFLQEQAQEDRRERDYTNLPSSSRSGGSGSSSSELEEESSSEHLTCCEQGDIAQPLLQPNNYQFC
How it was run: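 Compounds screened in duplicate at 25 uM, then concentration-response (top 50 uM) for those passing threshold such as 30% inhibition; recombinant CSF1R activity measured 1 h post-dosing via fluorescent substrate/product mobility-shift separation, loss of signal versus DMSO.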

[5] = biological target: human AKT serine/threonine Kinase 1 (AKT1), AKT1 (gene 207) (UniProt P31749); test: NVS_ENZ_hAKT1: NovaScreen (NVS) Enzymatic Assay for human AKT serine/threonine Kinase 1 (AKT1) (AID 2283138)
human AKT serine/threonine Kinase 1 (AKT1), AKT1 (gene 207), sequence (P31749 whole entry, looked up): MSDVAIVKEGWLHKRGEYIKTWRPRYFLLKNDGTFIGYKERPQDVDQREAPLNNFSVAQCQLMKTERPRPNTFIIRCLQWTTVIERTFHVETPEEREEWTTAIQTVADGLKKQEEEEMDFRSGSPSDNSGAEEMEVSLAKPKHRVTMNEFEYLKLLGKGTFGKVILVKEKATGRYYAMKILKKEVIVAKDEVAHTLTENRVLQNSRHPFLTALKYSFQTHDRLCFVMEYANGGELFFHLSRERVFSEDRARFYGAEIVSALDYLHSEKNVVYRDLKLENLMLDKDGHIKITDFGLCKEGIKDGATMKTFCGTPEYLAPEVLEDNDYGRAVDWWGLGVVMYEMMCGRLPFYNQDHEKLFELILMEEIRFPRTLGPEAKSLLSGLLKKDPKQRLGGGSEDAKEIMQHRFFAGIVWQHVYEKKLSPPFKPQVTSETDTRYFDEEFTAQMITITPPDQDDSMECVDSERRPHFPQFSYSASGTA
How it was run: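 Compounds were first tested in duplicate at 25 uM, and those passing a threshold such as 30% inhibition were run in concentration-response to a maximum of 50 uM. Enzyme activity was measured after 1 h by fluorescence following substrate/product mobility-shift separation.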

CDK2 (gene 1017) = CDK2 (gene 1017) (UniProt P24941); test: NVS_ENZ_hCDK2: NovaScreen (NVS) Enzymatic Assay for human Cyclin-Cependent Kinase 2 (CDK2) (AID 2283144)
Procedure: NVS_ENZ_hCDK2 is a biochemical, single-readout assay that uses extracted gene-proteins in a cell-free assay. Measurements were taken 1 hour after chemical dosing in a 384-well plate.NVS_ENZ_hCDK2 is one of one assay component(s) measured or calculated from the NVS_ENZ_hCDK2 assay. It is designed to make measurements of enzyme activity, a form of enzyme reporter, as detected with fluorescence intensity signals by Fluorescence and electrophoretic mobility shift technology.Data from the assay component NVS_ENZ_hCDK2 was analyzed into 1 assay endpoint. This assay endpoint, NVS_ENZ_hCDK2, was analyzed in the positive analysis fitting direction relative to DMSO as the negative control and baseline of activity. Using a type of enzyme reporter, loss-of-signal activity can be used to understand changes in the enzymatic activity as they relate to the gene CDK2. Furthermore, this assay endpoint can be referred to as a primary readout, because this assay has produced multiple assay endpoints where this one serves a enzymatic activity function. To generalize the intended target to other relatable targets, this assay endpoint is annotated to the kinase intended target family, where the subfamily is serine/threonine kinase. […]

[6] = biological target: human Beta-secretase (BACE), BACE1 (gene 23621) (UniProt P56817); test: NVS_ENZ_hBACE: NovaScreen (NVS) Enzymatic Assay for human Beta-secretase (BACE) (AID 2283140);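 also: hits are inhibitors that reduce fluorescent substrate signal versus DMSO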
human Beta-secretase (BACE), BACE1 (gene 23621), sequence (P56817 whole entry, looked up): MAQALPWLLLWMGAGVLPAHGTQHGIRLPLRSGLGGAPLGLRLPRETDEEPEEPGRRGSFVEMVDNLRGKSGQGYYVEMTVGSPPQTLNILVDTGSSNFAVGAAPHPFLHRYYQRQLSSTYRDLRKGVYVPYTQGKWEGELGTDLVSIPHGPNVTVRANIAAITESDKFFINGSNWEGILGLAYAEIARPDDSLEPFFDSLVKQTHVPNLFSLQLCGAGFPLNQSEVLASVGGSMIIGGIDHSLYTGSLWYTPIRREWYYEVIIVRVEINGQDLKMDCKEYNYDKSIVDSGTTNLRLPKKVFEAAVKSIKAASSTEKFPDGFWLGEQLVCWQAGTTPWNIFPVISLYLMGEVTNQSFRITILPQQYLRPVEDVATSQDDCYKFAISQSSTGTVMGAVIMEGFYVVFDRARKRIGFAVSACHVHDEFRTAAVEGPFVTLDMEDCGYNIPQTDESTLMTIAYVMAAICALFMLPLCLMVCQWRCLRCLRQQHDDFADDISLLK
How it was run: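 Fluorescence intensity read-out of protease activity defines this endpoint; signal loss relative to DMSO baseline marks inhibition. Recombinant enzyme from SF9 cells, cell-free format, 1 h exposure. Single-concentration duplicate screen (25 uM) precedes concentration-series follow-up.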

[7] = biological target: human Caspase 5 (CASP5), CASP5 (gene 838) (UniProt P51878); test: NVS_ENZ_hCASP5: NovaScreen (NVS) Enzymatic Assay for human Caspase 5 (CASP5) (AID 2283137)
human Caspase 5 (CASP5), CASP5 (gene 838), sequence (P51878 whole entry, looked up): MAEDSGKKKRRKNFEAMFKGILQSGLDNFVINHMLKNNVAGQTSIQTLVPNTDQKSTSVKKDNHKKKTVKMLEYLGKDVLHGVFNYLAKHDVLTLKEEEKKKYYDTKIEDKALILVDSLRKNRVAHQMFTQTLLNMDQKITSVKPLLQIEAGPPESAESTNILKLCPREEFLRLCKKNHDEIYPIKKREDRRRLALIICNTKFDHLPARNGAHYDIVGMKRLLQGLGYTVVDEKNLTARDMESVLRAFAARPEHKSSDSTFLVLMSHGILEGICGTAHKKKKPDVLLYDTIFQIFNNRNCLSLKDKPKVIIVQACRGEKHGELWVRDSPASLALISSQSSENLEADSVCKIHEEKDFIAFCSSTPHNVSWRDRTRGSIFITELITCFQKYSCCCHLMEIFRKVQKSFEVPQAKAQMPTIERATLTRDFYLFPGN
How it was run: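 Chemicals were first tested in duplicate at 25 uM against recombinant caspase 5 from E. coli. Activity was read by fluorescence intensity 2 hours after dosing. Those passing a preset inhibition threshold were retested in singleton concentration-response up to 50 uM.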

[8] = biological target: human AKT serine/threonine Kinase 2 (AKT2), AKT2 (gene 208) (UniProt P31751); test: NVS_ENZ_hAKT2: NovaScreen (NVS) Enzymatic Assay for human AKT serine/threonine Kinase 2 (AKT2) (AID 2283141)
human AKT serine/threonine Kinase 2 (AKT2), AKT2 (gene 208), sequence (P31751 whole entry, looked up): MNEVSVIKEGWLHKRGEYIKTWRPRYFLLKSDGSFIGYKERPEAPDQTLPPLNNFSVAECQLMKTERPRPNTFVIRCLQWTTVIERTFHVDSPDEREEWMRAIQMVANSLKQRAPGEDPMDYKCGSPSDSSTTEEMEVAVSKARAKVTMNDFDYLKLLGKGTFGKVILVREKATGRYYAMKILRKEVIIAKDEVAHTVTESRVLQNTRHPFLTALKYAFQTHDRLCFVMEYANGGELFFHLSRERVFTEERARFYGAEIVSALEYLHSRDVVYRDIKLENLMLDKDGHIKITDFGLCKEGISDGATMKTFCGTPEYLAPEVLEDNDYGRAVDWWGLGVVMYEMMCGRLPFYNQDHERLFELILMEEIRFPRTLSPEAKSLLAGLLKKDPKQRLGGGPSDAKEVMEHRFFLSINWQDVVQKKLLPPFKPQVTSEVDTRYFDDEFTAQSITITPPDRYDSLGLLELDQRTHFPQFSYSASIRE
How it was run: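 Cell-free fluorescence/electrophoretic mobility shift readout of recombinant human AKT2 activity, 1 h after chemical dosing. Duplicate primary screen at 25 uM, then singleton concentration-response up to 50 uM; loss of signal versus DMSO baseline.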

## CCCCCCCC(=O)OC
Caspase-3 (Homo sapiens)
  outcome: inactive

## O=C(O)c1[nH]n(-c2ccc(S(=O)(=O)O)cc2)c(=O)c1N=Nc1ccc(S(=O)(=O)O)cc1
[1]
  outcome: inactive
[2]
  AC50: 7.11 µM (active)

## O=C(N[C@@H](c1ccccc1)[C@@H]1CCCCN1)c1cccc(C(F)(F)F)c1Cl
[3]
  outcome: inactive
[4]
  outcome: inactive

## C=CCCCCCCCCCCCC
[3]
  outcome: inactive

## COc1ccc(OC(F)(F)F)cc1CN[C@H]1CCCN[C@H]1c1ccccc1
[5]
  outcome: inactive
CDK2 (gene 1017)
  outcome: inactive
[3]
  outcome: inactive
[4]
  outcome: inactive

## CN(C)C(=O)NC1(c2ccccc2)CCN(CCC[C@]2(c3ccc(Cl)c(Cl)c3)CCCN(C(=O)c3ccccc3)C2)CC1
[3]
  outcome: inactive
[4]
  outcome: inactive

## CCCC(=O)O
[5]
  outcome: inactive

## Cc1cc(SC2=C(O)C[C@@](CCc3ccc(N)cc3)(C(C)C)OC2=O)c(C(C)(C)C)cc1CO
[6]
  outcome: inactive

## O=C1CCCCC1
[7]
  outcome: inactive
Caspase-3 (Homo sapiens)
  outcome: inactive

## S=c1[nH]c2ccccc2s1
[5]
  outcome: inactive
[1]
  outcome: inactive

## Cn1cnc2c1c(=O)[nH]c(=O)n2C
[7]
  outcome: inactive

## CN(C)C(=O)NC1(c2ccccc2)CCN(CC[C@@]2(c3ccc(F)c(F)c3)CN(C(=O)c3ccccc3)CCO2)CC1
[5]
  outcome: inactive
Caspase-3 (Homo sapiens)
  outcome: inactive

## CC(C)c1cccc(C(C)C)c1
[2]
  outcome: inactive

## O=C(Oc1ccccc1)c1cccc(C(=O)Oc2ccccc2)c1
CDK2 (gene 1017)
  outcome: inactive
[3]
  outcome: inactive

## O=Cc1ccccc1C=O
[7]
  outcome: inactive

## CCc1cc(C2=C(C(=O)O)N(c3ccccc3C(F)(F)F)S(=O)(=O)c3ccccc32)cc2c1OCO2
[7]
  outcome: inactive
[6]
  AC50: 6.05 µM (active)
[1]
  outcome: inactive

## CC(C)(C)c1ccccc1
[6]
  outcome: inactive

## CC(C)COC(=O)CCCCC(=O)OCC(C)C
[6]
  AC50: 36.1 µM (active)

## CN(C)CCCN1c2ccccc2Sc2ccc(Cl)cc21
[6]
  outcome: inactive

## CCCCCCC(CCCCCCCCCCC(=O)OCC(COC(C)=O)OC(C)=O)OC(C)=O (stereo unspecified)
[7]
  AC50: 13.7 µM (active)

## O=C1c2c(O)cccc2Cc2cccc(O)c21
[7]
  AC50: 0.235 µM (active)
[5]
  outcome: inactive
Caspase-3 (Homo sapiens)
  AC50: 13.1 µM (active)
[6]
  AC50: 1.22 µM (active)
[8]
  AC50: 16 µM (active)
[1]
  AC50: 4.5 µM (active)
[2]
  AC50: 7.92 µM (active)

## Nc1nc(Cl)nc2c1ncn2[C@H]1C[C@H](O)[C@@H](CO)O1
[4]
  outcome: inactive

## O=C(O)CC(O)(CC(=O)O)C(=O)O
[4]
  outcome: inactive

## CC(N)=O
[3]
  outcome: inactive

## CCc1nc(N)nc(N)c1-c1ccc(Cl)cc1
[6]
  outcome: inactive

## CCCCCCCCCCCCCCOS(=O)(=O)O
[7]
  AC50: 2.27 µM (active)
[5]
  AC50: 14.2 µM (active)
[6]
  AC50: 1.77 µM (active)
[8]
  AC50: 13.3 µM (active)
[4]
  AC50: 9.44 µM (active)

## CC(=O)OC1CC(C)OC(C)O1 (stereo unspecified)
Caspase-3 (Homo sapiens)
  outcome: inactive

## CCN(CC)CCOc1ccc(C(=C(Cl)c2ccccc2)c2ccccc2)cc1
[6]
  AC50: 14.7 µM (active)

## Cc1ccc(-c2cc(C(F)(F)F)nn2-c2ccc(S(N)(=O)=O)cc2)cc1
[1]
  outcome: inactive
